Test results from PubChem BioAssay (NCI).
The panel holds about 83,000 compounds, 20% with a hit somewhere; the sample as a whole holds those more often.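 Treatment: one concentration, 48 hours, 96-well format. Scoring: percent growth, with anything below 10 considered active.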 Values without a mark were called inactive. Active and inactive are the calls of the source.

test system: NCI/ADR-RES ovarian; experiment: NCI-60 one-dose screen, 48 h (100 = growth as untreated, 0 = no growth, -100 = all killed); settings: 10 µM unless noted
Experimental: Growth inhibition of the NCI/ADR-RES human […] tumor cell line is measured as a screen for anti-cancer activity. Cells are grown in 96 well plates and exposed to the test compound for 48 hours. Compounds are tested at a single concentration, which is 10^-5 M for most compounds. The reported endpoint is percent growth (GI% or GIPRCNT), where numbers from 0 - 100% represent growth inhibition, and numbers from -100% - 0 represent cell death. For example, a value of 40 represents 60% growth inhibition. A value of 0 means no net growth occurred over the course of the experiment. A value of -40 indicates 40% of cells at the beginning of the experiment died by the end of the experiment. A value of -100 means all cells are dead at the end of the experiment.
NCI-60 Human Tumor Cell Lines Screen was performed using the standard one-dose NCI protocol, which is described in more detail at https://dtp.cancer.gov/discovery_development/nci-60/default.htm.
Compounds with GIPRCNT values below 10 were considered active. Activity score was based on GIPRCNT using the following formula: […]
Score is 0 for GIPRCNT values of 100 or above, 50 for GIPRCNT values of 0, and 100 for GIPRCNT values of -100.

| Compound | growth |
| --- | --- |
| COc1ccc(C(=O)Nc2ccc3nc(N4CCCCC4)cc(C)c3c2)cc1OC | 98.3% |
| CCC(C)(C)C(=O)O[C@H]1C[C@@H](C)C=C2C=C[C@H](C)[C@H](CC[C@@H]3CC=CC(=O)O3)[C@H]21 | 90.6% |
| CCCCC1CCc2cccc3c(SCC(=O)N(C)c4ccc(Cl)cc4)cc[n+]1c23 (stereo not given) | 110% |
| NNC(=O)CNC(=O)Nc1n[nH]c(=S)s1 | 104% |
| O=C(Nc1ccc(F)cc1F)c1cc(Cl)ccc1O | 7.62% (active) |
| O=C(NC1CCN(Cc2ccccc2)CC1)c1cc2nc(-c3ccc(Cl)s3)cc(C(F)(F)F)n2n1 | 94.4% |
| CCCCCCCCCCCCCCn1cc(C2=C(c3coc4ccc(OC)cc34)C(=O)NC2=O)c2ccccc21 | 98.9% |
| COc1ccc2occ(C3=C(c4c[nH]c5ccccc45)C(=O)NC3=O)c2c1 | 20.5% |
| COc1ccc(CN2CCCC(C(=O)c3ccc(C(F)(F)F)cc3)C2)c(O)c1 (stereo not given) | 9.17% (active) |
| Fc1cccc(COc2ccc(Nc3ncnc4onc(-c5ccccc5)c34)cc2)c1 | 46.5% |
| COc1cccc(C2=NN3C(C2)c2ccccc2OC3c2ccc(/C=C3\SC(=O)NC3=O)cc2)c1 (stereo not given) | 111% |
| C=C[C@@H]1CCC/C=C/[C@@H]2C[C@H](O)C[C@H]2[C@H](O)/C=C/C(=O)O1 | 1.8% (active) |
| O=C(Nc1ccsc1C(=O)NC1CCCCC1)c1ccc(F)cc1 | 96.5% |
| COc1ccc(/C=C2\NC(=O)NC2=O)cc1O | 102% |
| CNCCNc1nc2ccccc2c2c(=O)c3cccc(C)c3sc12 | 44.6% |
| O=C(Nc1ccc(-c2nc3cc4ccccc4cc3[nH]2)cc1)c1cccc(Br)c1 | 39.2% |
| COc1ccc(/C=C/C(=O)c2c(C)nc3ccccc3c2/C=C/c2ccccc2)cc1O | 17.7% |
| CNCCNc1nc2ccccc2c2c(=O)c3cccc(OC)c3sc12 | 37.5% |
| Clc1ccc(Oc2ccc(Nc3ncnc4onc(-c5ccccc5)c34)cc2)c(Cl)c1 | 96.8% |
| CC[C@@H](C)[C@H](NC(=O)Cn1cc(CNC(=O)[C@@H](NC(=O)OCc2ccccc2)C(C)C)nn1)C(=O)O | 105% |

| Compound | growth |
| --- | --- |
| COc1ccc(CSc2nnc(SCC(=O)Nc3ccc(Cl)cc3)s2)cc1 | 47.6% |
| Cc1ccc2nc(NC(=O)CSC(=S)N3CCN(c4ccccc4)CC3)sc2c1 | 88.2% |
| N#C/C(=C1\SC(=O)CN1c1ccccc1)c1nc2ccccc2s1 | 89.2% |
| Nc1n[nH]c2ccc([C@@H]3Nc4ccc5[nH]ncc5c4[C@H]4[C@H]5CCC(C5)[C@H]43)cc12 | 5.44% (active) |
| COc1ccccc1C1=C(Br)C(=O)c2nc(C)ccc2C1=O | 107% |
| C#CCn1cc(C=C2C(=O)NC(=O)NC2=O)c2cc(Cl)ccc21 | 99.8% |
| COc1ccc(-c2cn3c(C(=O)Nc4ccccc4Cl)c(-c4ccccc4)c4c3n2CCCC4)cc1 | 81.7% |
| CN1C(=O)N(C)C2(c3ccccc3)n3c(s/c(=C\c4ccccc4)c3=O)=NNC12c1ccccc1 (stereo not given) | 88.3% |
| CCCCCCc1cc2cc(-c3csc(/C=C/c4ccccc4)n3)c(=O)oc2cc1O | 20.2% |
| CCN1C(=O)N(c2ccccc2)C2Nn3c(s/c(=C4\C(=O)N(C(C)C)c5ccccc54)c3=O)=NC21 (stereo not given) | 109% |
| COc1ccc2c(c1)C=C1CSCC3=Cc4cc(OC)ccc4OC13O2 | -1.58% (active) |
| COc1ccccc1N1C(=N)S/C(=C\c2ccc(OCc3ccccc3F)cc2)C1=O | 71.3% |
| COc1cc2cc3c(=O)n4c(cc5cc(OC)ncc54)c(=O)n3c2cn1 | 108% |
| Cc1ccc(Nc2nc(N)c3ccccc3n2)cc1Cl | 45.5% |
| Clc1ncccc1Nc1ccc2nnc(-c3ccncc3)n2n1 | 98.7% |
| COc1ccc2sc(N(Cc3cccnc3)C(=O)c3ccc(C#N)cc3)nc2c1 | 85.4% |
| COc1ccc(Cn2cc(Cn3c(=O)c(-c4nc5ccccc5[nH]4)cc4ccccc43)nn2)c(OC)c1OC | -2.32% (active) |
| CN(C)c1ccc(/C=C/c2ccnc3c(O)cccc23)cc1 | 19.5% |
| Cc1nc(Nc2ccccn2)sc1C(=O)/C=C/c1ccc(Cl)cc1 | 3.2% (active) |
| Brc1ccc(Oc2ccc(Nc3ncnc4onc(-c5ccccc5)c34)cc2)cc1 | 94.1% |
